# Assay results published in the supplement of paper PMC8253809.
# Values joined by “and” are separate entries in the source; they are usually repeats but may differ in a detail not shown here. Equal values may be shown once.
# Legend:
# Experiment in all cases: growth inhibition (% activity, log2 RLU normalised to DMSO / staurosporine); higher = more growth inhibition
# Settings in all cases: 33 µM
# DIPGX29 = test system: DIPGX29 (H3.3 K27M diffuse intrinsic pontine glioma line)
# Outline: (§1)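 The growth-inhibition value is the median over replicates. pHGG cell lines and H9-derived neural stem cells on Geltrex-coated 384-well plates received approved drugs by pin tool at a single final concentration of about 33 μM, in triplicate, for 7 days at 37 °C, 5% CO2. CellTiter-Glo luminescence was log2-transformed and normalised per plate to % activity between solvent and positive control wells.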
# DIPGX37 = test system: DIPGX37 (H3.3 K27M diffuse intrinsic pontine glioma line)
# Outline: as §1
# DIPGX7 = test system: DIPGX7 (H3.3 K27M diffuse intrinsic pontine glioma line)
# Outline: as §1
# DIPGX9 = test system: DIPGX9 (diffuse intrinsic pontine glioma line)
# Outline: as §1
# HGGX39 = test system: HGGX39 (paediatric high-grade glioma line)
# Outline: as §1
# HGGX6 = test system: HGGX6 (H3.3 G34R paediatric high-grade glioma line)
# Outline: as §1
# HNSC = test system: HNSC
# Outline: as §1
# SUDIPGIV = test system: SUDIPGIV (diffuse intrinsic pontine glioma line)
# Outline: as §1
# SUDIPGVI = test system: SUDIPGVI (diffuse intrinsic pontine glioma line)
# Outline: as §1
# SUDIPGXIII = test system: SUDIPGXIII (diffuse intrinsic pontine glioma line)
# Outline: as §1
Compound,growth inhibition (DIPGX29),growth inhibition (DIPGX37),growth inhibition (DIPGX7),growth inhibition (DIPGX9),growth inhibition (HGGX39),growth inhibition (HGGX6),growth inhibition (HNSC),growth inhibition (SUDIPGIV),growth inhibition (SUDIPGVI),growth inhibition (SUDIPGXIII)
Cn1c(CNc2ccc(C(=N)N)cc2)nc2cc(C(=O)N(CCC(=O)O)c3ccccn3)ccc21,0.681%,3.45%,1.05%,3.29%,2.01%,-1.53%,6.58%,1.54%,0.719%,-0.457%
CCCC(=O)O[C@]1(C(=O)COC(C)=O)CC[C@H]2[C@@H]3C[C@H](F)C4=CC(=O)C=C[C@]4(C)[C@@]3(F)[C@@H](O)C[C@@]21C,1.5%,1.44%,-0.393%,2.91%,2.12%,0.881%,-3.23%,-4.91%,-0.161%,1.12%
S=c1[nH]cnc2nc[nH]c12,20.1%,10.9%,25.3%,10.6%,23.2%,24.2%,58.1%,28.8%,13.4%,18.8%
CCOC(=O)[C@H](CCc1ccccc1)N[C@@H](C)C(=O)N1Cc2cc(OC)c(OC)cc2C[C@H]1C(=O)O,-2.18%,-2.28%,-0.52%,-1.23%,-1.86%,-4.51%,12.2%,-0.334%,-11%,1.38%
O=C(NCCO[N+](=O)[O-])c1cccnc1,-0.0278%,2.96%,1.16%,1.21%,0.669%,-4.02%,46.8%,0.797%,1.67%,-0.184%
Cc1onc(-c2ccccc2Cl)c1C(=O)N[C@@H]1C(=O)N2[C@@H]1SC(C)(C)[C@@H]2C(=O)O,-0.728%,-0.729%,-0.308%,-1.05%,-0.725%,1.07%,-1.87%,-0.916%,-0.387%,-9.34%
CNC(=C[N+](=O)[O-])NCCSCc1ccc(CN(C)C)o1,2.69%,2.65%,5.27%,2.2%,4.25%,0.922%,9.82%,1.43%,1.91%,-0.737%
NC[C@@H]1O[C@H](O[C@H]2[C@@H](O)[C@H](O[C@@H]3[C@@H](O)[C@H](N)C[C@H](N)[C@H]3O[C@H]3O[C@H](CN)[C@@H](O)[C@H](O)[C@H]3N)O[C@@H]2CO)[C@H](N)[C@@H](O)[C@@H]1O,0.966%,0.68%,1.55%,0.402%,2.24%,-1.34%,20.2%,2.53%,-6.55%,-0.235%
CC(C)CN(C[C@@H](O)[C@H](Cc1ccccc1)NC(=O)O[C@H]1CO[C@H]2OCC[C@H]21)S(=O)(=O)c1ccc(N)cc1,-2.82%,-0.683%,-0.244%,-0.934%,-1.58%,0.0431%,-4.53%,-3.11%,-1.79%,1.1%
CCC(=O)O[C@@H](O[P@](=O)(CCCCc1ccccc1)CC(=O)N1C[C@H](C2CCCCC2)C[C@H]1C(=O)O)C(C)C,1.88%,3.74%,2.4%,1.15%,2.87%,2.08%,2.72%,1.26%,3.21%,-1.04%
CC1CC(OC(=O)C(O)c2ccccc2)CC(C)(C)C1 (stereo not given),-0.681%,1.83%,0.84%,0.0624%,1.43%,-3.88%,10.7%,2.02%,0.402%,1.8%
NC(=O)c1cnccn1,-1.43%,0.819%,-1.41%,-0.339%,-2.81%,1.4%,-0.255%,-2.49%,0.0834%,1%
C[C@@H](CN1CC(=O)NC(=O)C1)N1CC(=O)NC(=O)C1,-0.213%,0.752%,1.24%,0.711%,0.0185%,-0.816%,2.52%,-0.536%,-1.35%,-1.67%
O=C(O)CCc1nc(-c2ccccc2)c(-c2ccccc2)o1,-0.808%,1.84%,-1.35%,-1.33%,0.585%,1.25%,-2.45%,-2.53%,0.464%,1.19%
Cc1ccc(C(=O)c2ccc(CC(=O)O)n2C)cc1,-0.189%,-0.055%,0.146%,0.57%,0.449%,-0.641%,2.18%,-4%,1.82%,-0.302%
NC(=O)CC[C@H](N)C(=O)O,-1.66%,0.802%,-0.27%,0.17%,-0.498%,-1.45%,-2.34%,-1.24%,1.4%,-0.384%
COc1ccccc1N1CCN(CC(O)COc2cccc3ccccc23)CC1 (stereo not given),0.825%,1.5%,3.11%,4.27%,2.32%,1.78%,0.281%,-1.37%,0.873%,-16%
C[C@@H](O)[C@H]1C(=O)N2C(C(=O)[O-])=C(SC3Cn4cnc[n+]4C3)[C@H](C)[C@H]12 (stereo not given in full),-0.594%,-1.93%,-0.736%,0.334%,0.724%,2.31%,-1.63%,-0.792%,0.279%,1.62%
CC1CNc2c(cccc2S(=O)(=O)N[C@@H](CCCNC(=N)N)C(=O)N2CC[C@@H](C)C[C@@H]2C(=O)O)C1 (stereo not given in full),0.0741%,1.59%,-1.49%,0.277%,-0.0474%,-1.28%,12.3%,1.8%,0.243%,-1.66%
O=C(O)c1cc(=O)c2c(OCC(O)COc3cccc4oc(C(=O)O)cc(=O)c34)cccc2o1,-1.5%,1.34%,-1.58%,0.155%,-0.164%,1.99%,-1.63%,-0.417%,-0.328%,1.77%
CCC[C@@H]1C[C@@H](C(=O)N[C@@H]([C@H]2O[C@H](SC)[C@H](O)[C@@H](O)[C@H]2O)[C@@H](C)O)N(C)C1,-2.47%,0.84%,-0.347%,0.338%,-0.628%,-0.292%,0.119%,0.1%,-1.6%,0.849%
C[C@]12CCC(=O)C=C1CC[C@@H]1[C@@H]2[C@@H](O)C[C@@]2(C)[C@H]1CC[C@]2(O)C(=O)CO,1.76%,3.35%,0.297%,4.32%,3.81%,2.56%,-1.17%,-0.15%,3.46%,0.475%

Compound,growth inhibition (DIPGX29),growth inhibition (DIPGX37),growth inhibition (DIPGX7),growth inhibition (DIPGX9),growth inhibition (HGGX39),growth inhibition (HGGX6),growth inhibition (HNSC),growth inhibition (SUDIPGIV),growth inhibition (SUDIPGVI),growth inhibition (SUDIPGXIII)
COCCc1ccc(OCC(O)CNC(C)C)cc1 (stereo not given),0.745%,0.102%,1.22%,2.73%,2.04%,1.92%,-0.726%,0.382%,2.97%,-0.552%
Cc1cc(C2CCCCC2)n(O)c(=O)c1,68.5% and 63.3%,7.69% and 8.51%,54.5% and 43.2%,68.8% and 56.5%,8.59% and 9.1%,67.5% and 63.6%,81.5% and 63.9%,13.4% and 8.52%,-4.21% and -2.85%,21.3% and 10.6%
CCN1CC(CCN2CCOCC2)C(c2ccccc2)(c2ccccc2)C1=O (stereo not given),3.26%,4.12%,3.42%,1.56%,3.54%,3.39%,6.96%,3.42%,2.27%,-0.683%
CCOC(=O)C1=C(C)NC(C)=C(C(=O)OC)C1c1cccc(Cl)c1Cl (stereo not given),2.2%,0.16%,2.82%,2.94%,6.84%,-1.45%,5.27%,3.57%,1.79%,-2.05%
O=C(O)c1ccccc1,-1.57%,1.08%,-0.546%,-0.0449%,0.585%,-1.44%,1.02%,1.15%,-2.88%,1.73%
O=c1n(CCCN2CCN(c3cccc(Cl)c3)CC2)nc2ccccn12,3.64%,2.01%,4.26%,3.67%,4.78%,3.57%,6.62%,2.09%,4.36%,0.00306%
CN(C)CCC(c1ccc(Cl)cc1)c1ccccn1 (racemic),1.65%,2.71%,2.71%,1.38%,3.68%,0.339%,4.41%,1.92%,4.15%,-0.538%
C[N+]1(C)[C@@H]2C[C@@H](OC(=O)C(O)(c3cccs3)c3cccs3)C[C@H]1[C@@H]1O[C@@H]12,-2.02%,-0.731%,-2.26%,-2.3%,-2.1%,-0.274%,-3.15%,-1.02%,-2.31%,0.889%
Cc1cn(C2C=CC(CO)O2)c(=O)[nH]c1=O (stereo not given),0.293%,-1.7%,-0.477%,0.481%,-0.264%,-0.492%,1.41%,-1.27%,1%,0.705%
Cc1cnc(NC(=O)C2=C(O)c3ccccc3S(=O)(=O)N2C)s1,-1.57%,2.24%,-0.44%,-0.195%,-0.277%,-2.36%,0.475%,-3.44%,1.38%,-0.269%
COc1ccc2cc(CCC(C)=O)ccc2c1,-3.29%,-0.34%,1.11%,-2.24%,0.174%,-2.89%,31.7%,-0.544%,-8.13%,3.04%
[I-].[K+],-0.931%,-0.668%,-0.00688%,-0.676%,0.215%,-4.01%,20.4%,-0.567%,-0.261%,-4.16%
NC(=O)NO,-5.64%,-0.579%,-2.73%,-1.74%,-1.77%,-4.15%,2.98%,-2.11%,-4.44%,1.21%
O=C([O-])[C@H](O)[C@@H](O)[C@H](O)[C@H](O)CO.[Na+],0.856%,4.24%,2.56%,1.18%,1.7%,0.0619%,3.09%,1.5%,2.94%,-0.611%
O=C(O)C[C@H](O)C[C@H](O)/C=C/c1c(C2CC2)nc2ccccc2c1-c1ccc(F)cc1,16.1%,-2.02%,38.6%,7.33%,48.3%,30.8%,56.2%,39.9%,33.5%,32.8%
COc1cc2nc(N3CCN(C(=O)C4CCCO4)CC3)nc(N)c2cc1OC (stereo not given),1.51%,-0.298%,0.774%,0.282%,2.19%,-0.97%,28%,2.95%,-1.11%,-3.7%
Cc1cn([C@@H]2C[C@@H](O)[C@H](CO)O2)c(=O)[nH]c1=O,0.778%,-0.0219%,0.328%,-2.07%,-0.771%,-3.82%,1.03%,-0.72%,-10.2%,-2.27%
CC(=O)CCCCn1c(=O)c2c(ncn2C)n(C)c1=O,0.465%,1.18%,0.88%,0.578%,2.34%,2%,1.61%,-0.648%,2.85%,0.487%
Cc1oncc1C(=O)Nc1ccc(C(F)(F)F)cc1,12%,9.13%,10.1%,22.6%,24.2%,9.78%,55.7%,28.2%,1.33%,2.78%
CCCCOc1ccc(CC(=O)NO)cc1,4.76%,1.97%,54.5%,3.15%,12.5%,12.9%,17.1%,3.36%,-3.3%,-0.824%
CN(C)c1ccc(O)c2c1C[C@H]1C[C@H]3[C@H](N(C)C)C(=O)C(C(N)=O)=C(O)[C@@]3(O)C(=O)C1=C2O,-4.52%,-0.19%,0.692%,-1.39%,3.12%,-2.93%,5.14%,2.56%,-1.8%,1.96%
